Shiga toxin inh: inhibitors of Shiga toxin in Vero cells; Vero cells, Shiga toxin protein synthesis inhibition reporter; inhibition, % at 38.7 µM; 290,000 compounds, 9.2% hits; AID 2315; in the data active = inhibition mostly above about 28%, no sharp cut-off; inactive = mostly below about 43%; note: 0% is about no effect
Tb PYK inh: inhibitors of Trypanosoma brucei pyruvate kinase; Q57TT1; TbPYK enzyme, Kinase-Glo Plus ATP luminescence, 45 min; Potency, µM (titrated, usually from 76.8 µM), for the others: top-dose activity, negative = inhibition, actives largely listed as inhibitors; 410,000 compounds, 0.12% hits; note: potency is the fitted concentration of half-maximal effect; % is set by controls: 0 for no effect and ±100 for the full control effect; nearly all actives have a fitted effect of over 50% in size
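Readout: single end-point luminescence (Kinase-Glo Plus, 10 min). Reaction conditions were TbPYK/substrate plus 130 uM ADP, 45 min at RT, pH 7.2 TEA buffer. No-enzyme wells served as controls, and data were normalized before concentration-response fitting.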
Cycloheximide cs: counter-screen for Shiga toxin inhibitors: cycloheximide protein synthesis inhibition. cell reporter, cycloheximide protein synthesis inhibition counterscreen. max response, %. 300,000 compounds, 12% hits; in the data active = max response mostly above about 13%, no sharp cut-off; inactive = mostly below about 14%; note: read at 38.3 µM for the half of the compounds with a filed dose; 0% is about no effect
Giardia FBPA inh: inhibitors of Giardia lamblia fructose-1,6-bisphosphate aldolase; AID 2451; Potency, µM (doses to about 59.6 µM), for inactives: at the highest dose activity, negative = inhibition, most hits filed as inhibitors; A8B2U2; 290,000 compounds, 0.71% hits; purified Giardia FBPA; note: potency is the fitted concentration of half-maximal effect; % is set by controls: 0 for no effect and ±100 for the full control effect; nearly all actives have a fitted effect of over 55% in size
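40 nM FBPA preincubated 10 min at RT with compound (up to 57.5 uM final), then substrate plus GAPDH/TPI/NAD/arsenate coupling and diaphorase/resazurin added. Fluorescence read after 20 min at RT, 525/598 nm.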
LmPK inhibitor: inhibitors of Leishmania mexicana pyruvate kinase. Q27686. purified LmPK, Kinase-Glo ATP luminescence, 1 h. Potency, µM (titrated, usually from 57.5 µM), without a hit: at the top dose activity change, negative = inhibition, hits mostly inhibitors. 290,000 compounds, 0.37% hits; note: potency is the fitted concentration of half-maximal effect; % is set by controls: 0 for no effect and ±100 for the full control effect
Target sequence (Q27686 whole entry, looked up): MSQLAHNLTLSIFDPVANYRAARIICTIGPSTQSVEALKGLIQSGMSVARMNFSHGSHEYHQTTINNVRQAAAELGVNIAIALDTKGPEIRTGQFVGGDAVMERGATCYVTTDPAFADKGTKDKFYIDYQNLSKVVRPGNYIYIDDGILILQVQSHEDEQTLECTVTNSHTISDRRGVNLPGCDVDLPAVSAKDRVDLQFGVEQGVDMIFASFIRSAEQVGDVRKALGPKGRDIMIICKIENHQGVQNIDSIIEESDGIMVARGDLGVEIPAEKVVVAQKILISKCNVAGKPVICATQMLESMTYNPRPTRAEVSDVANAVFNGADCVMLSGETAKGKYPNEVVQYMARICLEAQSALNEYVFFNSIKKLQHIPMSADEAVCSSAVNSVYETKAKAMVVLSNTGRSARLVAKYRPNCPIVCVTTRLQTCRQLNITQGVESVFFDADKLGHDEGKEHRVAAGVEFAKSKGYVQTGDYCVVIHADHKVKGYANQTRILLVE
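qHTS format; LmPK 0.1 nM; substrates PEP 0.5 mM and ADP 0.1 mM. One-hour room-temperature incubation, then coupled luciferase luminescence; 0.5 nM enzyme wells mark activation.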
RE007 growth inh: less growth of the S. pombe RE007 Vpr strain | S. pombe RE007 Vpr strain, BacTiter-Glo ATP luminescence, 24 h | Potency, µM (series often up to 92.2 µM), inactives show at the highest dose activity change, negative = less growth, usual class: inhibitors | 360,000 compounds, 0.21% hits | AID 651644; active = well fitted falling curve with a large enough effect; inconclusive = small, poorly fitted or top-dose-only effect; inactive = no such curve, though single readings can be large or run the other way; note: potency is the fitted concentration of half-maximal effect; % is set by controls: 0 for no effect and ±100 for the full control effect; nearly all actives have a fitted effect of over 50% in size
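Fission yeast strain RE007, carrying one chromosomally integrated HIV-1 vpr copy, was seeded at OD 0.01 in PMG+AL medium with 23 nL pinned compound. After 24 h at 30 °C and 99% humidity, viability was read by BacTiter-Glo luminescence.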
Starred values were filed as active, the others as inactive; ? = inconclusive; / = no result given; [ ] = remark or other dose. Shown is part of a subset that was picked to be rich in hits. Unless noted, calls come from the whole dose curve; as a rule, active = well fitted curve in the direction sought with a large enough effect; inconclusive = small, poorly fitted or top-dose-only effect, or another doubt; inactive = no such curve, though single readings can be large; an effect the other way counts as inactive or inconclusive.

SMILES	Shiga toxin inh	Tb PYK inh	Cycloheximide cs	Giardia FBPA inh	LmPK inhibitor	RE007 growth inh
COc1cccc(NC(=O)Nc2ccccc2Br)c1	74*	0%	53*	13%	?	2%
S=C(NCc1cccs1)Nc1cccc(Cl)c1Cl	45*	-2%	29*	-6%	4%	20%
Cc1nc(-c2ccccc2)sc1CCNC(=O)C(=O)Nc1ccc2c(c1)OCO2	/	1%	/	/	/	/
COC(=O)CNC(=O)CSc1ccccn1	8	-2%	-2	3%	2%	3%
O=C(Nc1ccc(OC(F)(F)F)cc1)c1nc2ccccc2nc1N1CCCCC1	/	-2%	/	/	/	/
CN(C)c1ccc(C2C3CCCc4ccccc4C3=NN2C)cc1 (stereo unspecified)	96*	4%	59*	0%	3%	9%
CC1CCN(CC(=O)N2CCc3ccccc32)CC1	25	0%	17*	/	8%	0%
c1ccc2oc(C3=NNC(=NC4CC4)SC3)cc2c1	67	-13%	41*	7%	?	0%
COc1cccc(C(=O)Oc2ccc3ccc(O)cc3c2)c1	/	-3%	39*	3%	9%	-14%
CCc1cc(C(=O)Nc2c(C)nn(Cc3ccc(C)cc3)c2C)no1	/	1%	/	/	/	/
Nc1ccn([C@@H]2O[C@H](C(=O)NCc3ccc4c(c3)OCO4)[C@@H](O)[C@H]2O)c(=O)n1	/	7%	/	/	/	11%
COc1cccc(C(=O)C2CN(c3ccccc3)CC2c2ccc(Cl)cc2)c1 (stereo unspecified)	53	-4%	23*	1%	2%	-8%
Nc1nc(-c2ccccc2)c(N=Nc2cccnc2)s1	22	-10%	-1	0%	-11%	14%
COC(=O)c1ccccc1NC(=O)CSc1ccc(C)cc1	17	0%	-2	0%	-8%	-3%
CN(C)S(=O)(=O)c1ccc(-c2csc(N/N=C/c3ccc(O)cc3)n2)cc1	32	-9%	14*	-15%	10%	-9%
CCn1c(C)nc2cc(C(=O)NNC(=S)Nc3ccccc3OC)ccc21	33*	-13%	20*	7%	-9%	6%
CCCn1c(COc2ccccc2)nc2ccccc21	11	-3%	8.3*	15%	8%	-7%
O=C1NC[C@@H](CCCCN2CCN(CCc3ccc(O)cc3)C(=O)C2=O)N(CCc2ccc(O)cc2)C1=O	/	0%	/	/	/	3%
O=C(O)COc1ccccc1C(Nc1ccccn1)c1cc(Cl)c2cccnc2c1O (stereo unspecified)	-3	52%	-2	?	13%	-3%
Cc1ccc(C(=O)Nc2nc3ccc(S(C)(=O)=O)cc3s2)o1	44*	-17%	34*	2%	14µM*	?
CCCNc1ncnc2nc[nH]c12	-3	-15%	-4	-11%	-3%	-14%
CCOc1ccc2c(c1)ncn2Cc1ccccc1	108*	2%	24*	7%	-2%[11.5 µM]	-6%
O=C(Nc1nnc(C2=COCCO2)o1)c1ccc(Br)cc1	-24	/	-3	/	2%	/
CCCN1CCC(=O)N(C(CSc2ccc(Br)cc2)c2ccccc2)CC1 (stereo unspecified)	77*	/	50*	10%	/	/
O=C(O)Cc1sc(N/N=C\c2ccncc2)nc1-c1ccccc1	20	-18%	11	0%	7%	20%
SMILES	Shiga toxin inh	Tb PYK inh	Cycloheximide cs	Giardia FBPA inh	LmPK inhibitor	RE007 growth inh
Cc1cccc(OCC(=O)Nc2c3c(nn2C(C)(C)C)CS(=O)(=O)C3)c1	19	0%	-1	/	1%	1%
CC1CCC(NC(=O)c2ccc(CS(=O)(=O)c3cccc(C(F)(F)F)c3)o2)CC1 (stereo unspecified)	/	1%	/	/	/	/
CC1(C)O[C@H]2[C@@H](O1)[C@@H](C(=O)Nc1ccc(F)c(F)c1)O[C@@H]1OC(C)(C)O[C@@H]12	/	7%	/	/	/	/
Cc1cc(C)n(-c2nc3cc(Cl)ccc3nc2N2CCN(c3ccccc3F)CC2)n1	/	1%	/	/	/	/
Cc1nc2ccc(NS(=O)(=O)c3ccc(Br)cc3)cc2s1	/	1%	/	/	/	0%
C/C(CCC(=O)OC[C@@H]1O[C@H](C#Cc2ccccc2)C=C[C@@H]1Oc1ccc(C)cc1)=N/O[C@@H](C)CN1CCCCc2nc(C)c(C)cc21	/	/	/	0%[12.9 µM]	/	/
Nc1c(-c2ccc(Cl)cc2)cnn1-c1cccc(C(F)(F)F)c1	41	0%	19	0%	4%	-5%
NC(=O)c1c(NC(=O)c2noc3c2CCCC3)sc2c1CCCC2	/	10%	/	/	/	/
Cc1ccccc1N1CCN(C(=O)CCN2C(=O)c3ccccc3C2=O)CC1	49*	-16%	23*	4%	-2%	13%
CC(=O)Nc1cccc(NC(=O)c2ccc(COc3ccccc3)cc2)c1	109*	4%	59*	9%	-2%	-3%
CN(C)/C=C1\N=C(c2ccccc2)OC1=O	19	4%	15*	0%	-16%	-13%
CC1CCN(S(=O)(=O)c2ccc3c(c2)c(=O)c(C(=O)N2CCN(c4cccc(Cl)c4)CC2)cn3C)CC1	/	-3%	/	/	/	/
CCOc1ccc(NC(=O)C(C)Sc2nnnn2C)cc1 (stereo unspecified)	15	0%	11*	0%	2%	0%
Cc1ccc(S(=O)(=O)NC(=O)C2(C)CCN2C(=O)Cc2ccc(Cl)cc2Cl)cc1 (stereo unspecified)	/	3%	/	/	/	0%[18.4 µM]
O=C(COC(=O)COc1ccccc1)Nc1ncc([N+](=O)[O-])s1	/	-5%	/	/	/	2%
Cn1c(CN2CCCCC2)nc2cc(NC(=O)c3ccc(F)cc3)ccc21	24	10%	34*	-9%	0%	23%
CC(C)(C)c1nnc(NC(=O)c2ccc(Cl)nc2)s1	-2	5%	3	5µM*	9%	-5%
O=C(c1cc(-c2ccc(Cl)cc2)on1)N1CCOCC1	111*	1%	29*	6%	-11%	4%
CC(C)c1ccc(-c2nnc3n(CCc4ccccc4)c(=O)c4ccccc4n23)cc1	/	-12%	/	/	/	/
Cc1ccccc1C(=O)N/N=C/c1cccc2ccccc12	46*	-9%	16*	-13%	4%	4%
C#CCn1cc(/C=C2\NC(=O)NC2=O)c2ccccc21	-3	3%	-2	-9%	2%	10%
COc1cccc(NC(=O)c2cnc(SC)nc2)c1	27	-1%	21*	-2%	2%	-4%
C=CCNC(=S)N/N=C/c1cn(C)c2ccccc12	24	2%	21*	17%	5%	3%
CCC1CSC(Nc2ccc(C(=O)/C=C/c3ccc(Oc4ccccc4)cc3)cc2)=N1 (stereo unspecified)	30*	8%	47*	-10%	1%	17%
Cc1ccc(S(=O)(=O)N2CCC(=O)N([C@H](COCc3ccc(Cl)c(Cl)c3)Cc3ccccc3)CC2)cc1	/	1%	/	/	/	8%
COc1ccc(-c2ncc3ccccn23)cc1OC	10	24%	24*	?	-1%	-6%
